According to PubChem BioAssay (NCATS):
Inconclusive results are not listed. Activity calls are given as the source filed them. Calls follow the shape of the full dose curve.

Experiment: Validation screen for inhibitors of Lassa infection (AID 463096)
Conditions: Lassa virus infection, cell-based; series mostly up to 46.1 µM

SMILES | outcome
NC(N)=Nc1nc(CSCC/C(N)=N/S(N)(=O)=O)cs1 | inactive
CCN(Cc1ccncc1)C(=O)C(CO)c1ccccc1 (configuration not stated) | inactive
Cc1ccc(Cl)c(Nc2ccccc2C(=O)O)c1Cl | inactive
Cc1nc2c([nH]1)c(=O)n(C)c(=O)n2Cc1ccco1 | inactive
CC(C)(C)NCC(O)c1cc(O)cc(O)c1 (configuration not stated) | inactive
CN(C)CCOC(=O)COc1ccc(Cl)cc1 | inactive
CCC1(C)CC(=O)NC1=O (configuration not stated) | inactive
NCCCNCCSP(=O)(O)O | inactive
COc1ccc2cc([C@H](C)C(=O)O)ccc2c1 | inactive
N[C@@H](COP(=O)(O)O)C(=O)O | inactive
C1COC(NC(C2CC2)C2CC2)=N1 | inactive
CCn1nc(C(=O)O)c(=O)c2cc3c(cc21)OCO3 | inactive
COC(=O)[C@@H]1[C@H]2C[C@H]3c4[nH]c5ccccc5c4CCN3C[C@@H]2CC[C@@H]1O | inactive
CC(=O)OCC1=C(C(=O)O)N2C(=O)[C@@H](NC(=O)Cc3cccs3)[C@H]2SC1 | inactive
CCN(CC)CCOC(=O)c1ccc(N)cc1 | inactive
CNC[C@H](O)c1cccc(O)c1 | inactive
Cc1nnc(SCC2=C(C(=O)O)N3C(=O)[C@@H](NC(=O)Cn4cnnn4)[C@H]3SC2)s1 | inactive
CC(C)C(=O)c1c(C(C)C)nn2ccccc12 | inactive
Cc1scc2c1N(C(=O)CN1CCN(C)CC1)c1ccccc1NC2=O | inactive

SMILES | outcome
O=c1c(-c2ccc(O)cc2)coc2cc(O)cc(O)c12 | inactive
NC/C=C/C(=O)O | inactive
CCO/C([O-])=N/c1c[n+](N2CCOCC2)no1 | inactive
C[C@](N)(Cc1ccc(O)cc1)C(=O)O | inactive
Clc1cccc(Cl)c1NC1=NCCN1 | inactive
CC(CCc1ccc(O)cc1)NCCc1ccc(O)c(O)c1 (configuration not stated) | inactive
O=C(O)CCCCCCCC(=O)O | inactive
CCN(CC)C(=O)c1ccc(O)c(OC)c1 | inactive
FC(F)(F)c1ccccc1-n1ccnc1 | inactive
CC(=O)Oc1cc(C(C)C)c(OCCN(C)C)cc1C | inactive
NCCS(=O)(=O)O | inactive
CC(=O)OC(C)C[N+](C)(C)C (configuration not stated) | inactive
NC1CCN(c2cccc(Cl)n2)CC1 | inactive
CN1C(C(=O)Nc2ccccn2)=C(O)c2ccccc2S1(=O)=O | inactive
CC(C)(Oc1ccc(C2CC2(Cl)Cl)cc1)C(=O)O (configuration not stated) | inactive
O=C(O)CN(CCN(CC(=O)O)CC(=O)O)CCN(CC(=O)O)CC(=O)O | inactive
CO[C@@]1(NC(=O)CSCC#N)C(=O)N2C(C(=O)O)=C(CSc3nnnn3C)CS[C@@H]21 | inactive
CCCNC(C)C(=O)Nc1ccccc1C (configuration not stated) | inactive
